# This is part of a sample that, as a whole, favours compounds with a hit. Of some 83,000 tested, about 20% had one in any assay.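 Percent growth is the endpoint: 0 to 100 indicates growth inhibition (40 means 60% inhibition), 0 means no net growth, and negative values indicate cell death.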 Activity calls are given as the source filed them. The calls were made as follows: active = growth percent below 10; inactive = the rest.
# Test system: HL-60(TB) leukemia
# Assay: NCI-60 one-dose screen, 48 h (100 = growth as untreated, 0 = no growth, -100 = all killed)
# Conditions: 10 µM unless noted
row,Structure (SMILES),growth
1,COc1cc(C2NC(c3ccc(Cl)cc3)C(C)/C(=N/NC(N)=S)C2C)cc(OC)c1OC (centres undefined),79.9% (inactive)
2,CC(=O)[C@@H]1CC[C@]2(C(=O)n3ccnc3)CC[C@]3(C)[C@H](CC[C@@H]4[C@@]5(C)Cc6c([nH]c7ccccc67)C(C)(C)[C@@H]5CC[C@]43C)[C@@H]12,90.9% (inactive)
3,CCCCCCCCCCCCCCCCCc1nccn1CCO,64.4% (inactive)
4,C=C(NC(=O)C(=C)NC(=O)c1csc(C2=NC3c4csc(n4)C4NC(=O)c5csc(n5)C(C(C)(O)C(C)O)NC(=O)C5CSC(=N5)C(=CC)NC(=O)C(C(C)O)NC(=O)c5csc(n5)C3(CC2)NC(=O)C(C)NC(=O)C(=C)NC(=O)C(C)NC(=O)C(C(C)CC)NC2C=Cc3c(C(C)O)cc(nc3C2O)C(=O)OC4C)n1)C(N)=O (centres undefined),3.83% (active)
5,CCO/C=C1\SC(=S)N(c2cccc(C)c2)C1=O,99% (inactive)
6,O=Nc1ccccc1N=O,78.3% (inactive)
7,O=S(=O)(NC1c2ccccc2Oc2ccccc21)c1cc(Cl)ccc1Cl,86.7% (inactive)
8,CN1CCN(c2nc(NCCCNc3ccnc4cc(Cl)ccc34)c3ccccc3n2)CC1,15% (inactive)
9,Cn1nnnc1-c1ccc(N)cc1,94.4% (inactive)
10,Cc1c(O)c(=O)ccn1-c1nc2ccccc2s1,98.3% (inactive)
11,CC(C)c1ccc(C(=O)Nc2sc3c(CN(C)C)c(O)ccc3c2C(N)=O)cc1,24.2% (inactive)
12,O=c1c2cc(F)ccc2sc2c(NCCN3CCOCC3)nc3ccccc3c12,65.3% (inactive)
13,N/C(=N\c1nc2ccccc2s1)NC(=O)Nc1cccc2ccccc12,-26.8% (active)
14,CC1=NC(c2ccc(Cl)cc2)C2=C(N1)/C(=C/c1ccc(Cl)cc1)CCC2 (centres undefined),85.8% (inactive)
15,C=CCNC(=O)/C(=C/c1cccc([N+](=O)[O-])c1)NC(=O)c1ccccc1,137% (inactive)
16,CC(C)(C)[Si](C)(C)OCC1OC(n2cnc3c(N)ncnc32)CC1OS(C)(=O)=O (centres undefined),104% (inactive)
17,COc1cc(/C=C/C(=O)c2ccc(F)cc2)ccc1OCCCCOc1cc2c(cc1OC)C(=O)N1CCCC1C=N2 (centres undefined),-32.6% (active)
18,COc1cc2nn(-c3ccccc3N)nc2cc1OC,102% (inactive)
19,Cn1cc(-c2nc(-c3c[nH]c4c(Cl)nccc34)cs2)c2ccccc21,83.3% (inactive)
20,CCCCN1CCCC[C@@H]1C(=O)N[C@H](C(=O)N(C)[C@H](CCc1nc(C(=O)N[C@@H](Cc2ccccc2)C[C@H](C)C(=O)OC)cs1)C(C)C)C(C)C,5.08% (active)

row,Structure (SMILES),growth
1,COc1cc2c(cc1O)CC[C@@H]1[C@@H]2CC[C@]2(C)[C@@H](OCCN(C)C)CC[C@@H]12,87.6% (inactive)
2,O=C(NCOC(O)C(Cl)(Cl)Cl)NCOC(O)C(Cl)(Cl)Cl (centres undefined),0.027% (active)
3,Nc1ncnc2c1N=C(c1ccc(Br)cc1)CC(c1cccc(Nc3ccnc4cc(C(F)(F)F)ccc34)c1)N2 (centres undefined),38.1% (inactive)
4,Nc1c(C(=O)Nc2cccc3cnccc23)sc2nc3c(cc12)CN(Cc1ccccc1)CC3,101% (inactive)
5,O=C1Nc2ccccc2/C1=C/c1cn(C[C@@H](O)Cn2c3ccccc3c(=O)c3ccccc32)c2ccccc12,82% (inactive)
6,Cc1ccc(-c2nc([P+](c3ccccc3)(c3ccccc3)c3ccccc3)c(N3C[C@H]4C[C@H](C3)c3cccc(=O)n3C4)o2)cc1,36.7% (inactive)
7,NC(=O)N1N=C(c2ccc(Cl)cc2)CC1c1cn(-c2ccccc2)nc1-c1ccc(Cl)cc1 (centres undefined),80.9% (inactive)
8,CN(C)c1ccc(/C=N/Nc2nnc3n2N=C(c2ccc(Cl)cc2)CS3)cc1,91.4% (inactive)
9,Nc1c(C(=O)Nc2ccccn2)sc2nc3c(cc12)C(=O)CCC3,5.15% (active)
10,COc1cc(CC(=O)c2ccc(O)c(OC)c2)ccc1O,87% (inactive)
11,c1cc(-c2nnc(SSc3ncnc4nc[nH]c34)o2)ccn1,18% (inactive)
12,Nc1nc2c(ncn2[C@@H]2O[C@H](CS)[C@@H](O)[C@H]2O)c(=O)[nH]1,101% (inactive)
13,NS(=O)(=O)c1ccc(C(=O)NN2C(=O)c3ccccc3C2=O)cc1,103% (inactive)
14,CC(=O)OC(C)c1cccc(C#N)c1 (centres undefined),105% (inactive)
15,O=C(CNc1ncco1)Nc1ccc(S(=O)(=O)c2ccc(NC(=O)CNc3ncco3)cc2)cc1,44.8% (inactive)
16,O=C1CSC(c2ccccc2)N1c1ccccc1 (centres undefined),99.7% (inactive)
17,NC(=S)N/N=C/c1ncccc1O,-23.2% (active)
18,COc1ccc(-c2nc3ccc(-c4nc5ccc(N6CCN(c7ccncc7)CC6)cc5[nH]4)cc3[nH]2)cc1OC,35.3% (inactive)
19,Oc1ccc(N=Cc2ccccc2O)cc1,63.3% (inactive)

# From PubChem BioAssay (NCI)
